# Measurements as given in PubChem BioAssay (NCATS).
# Results filed as inconclusive are left out. Unmarked numbers belong to inactive results. Calls follow the shape of the dose curve; as a rule, active = well fitted cell-killing curve with a large enough effect; inconclusive = small, poorly fitted or top-dose-only effect; inactive = flat fitted curve, though single readings scatter.
# Assay: Cell Viability - N2a (AID 540);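 also: cells exposed to compound for 40 h at 37 °C; plate controls were DMSO alone for no effect and tamoxifen control for full effect; nearly all actives have a fitted effect of over 45% in size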
# Conditions: N2a mouse neuroblastoma cell viability; activity change, negative = cytotoxicity: at 92.2 µM (top of the series)
# Text: NIH Chemical Genomics Center [NCGC]
# NIH Molecular Libraries Screening Centers Network [MLSCN]
# National Institutes of Environmental Health Sciences [NIEHS]
# National Toxicology Program [NTP]
# We have developed a 1536-well cell-based assay for quantitative high throughput screening (qHTS) against a number of cell lines to determine in vitro cytotoxicity of small molecules. This particular assay uses the N2a cell line which is derived from mouse neuroblastoma.
# NCGC Assay Protocol Summary:
# The CellTiter-Glo luminescent cell viability assay (Promega) is a homogeneous method to measure the number of viable cells in culture. The end point readout of this assay is based on quantitation of intracellular ATP, an indicator of metabolic activity, using the luciferase reaction. Luciferase catalyzes the oxidation of beetle Luciferin to oxyluciferin and light in the presence of ATP. The luminescent signal is proportional to amount of ATP present.
# Using the CellTiter-Glo luminescent cell viability assay, the amount of cellular ATP was measured in the N2a cell line with complete culture medium following compound treatment for 40 hours. The assay was performed in opaque white Kalypsys 1536-well plates. In the screen, tamoxifen and doxorubicin were used as positive controls. Library compounds were measured for their ability to cause acute toxicity in the cell line, as reflected by a decrease in intracellular ATP levels, in a concentration-dependent manner. […] AC50 values were determined from concentration-response data modeled with the standard Hill equation.
# qHTS protocol for CellTiter Glo N2a cellular assay
# [Step] [Parameter] [Value] [Description]
# 1. Reagent; 5 uL; 1500 N2a cells/well
# 2. Time; 5 hr; 37 °C incubation
# 4. Controls; 23 nL; Tamoxifen 0.34 uM to 100 uM & Doxorubicin 0.02 nM to 100 uM
# 5. Time; 40 hr; 37 °C incubation
# 6. Reagent; 5 uL; CellTiter Glo reagent
# 7. Time; 20 min; Room Temperature
# 8. Detection; Luminescence; Viewlux plate reader
# Keywords: cell viability, cytotoxicity, N2a cell line, luminescence, NTPHTS, NTPHTS_NCGC, NIEHS, EPA, DSSTox, MLSMR, MLSCN, NIH Roadmap, qHTS, NCGC
row,Compound,"activity change, negative = cytotoxicity [%]"
1,O=C(O)c1cc(Cl)cc(Cl)c1,-1.73
2,COc1cccc(N)c1,-15.1
3,CC(=O)Nc1ccc(N)cc1,4.55
4,O=C1CCC(=O)O1,2.23
5,FB(F)F,5.96
6,CCC=O,1.92
7,CCc1ccccc1O,2.33
8,CC(=O)c1ccc([N+](=O)[O-])cc1,0.428
9,Nc1cc([N+](=O)[O-])ccc1C(=O)O,7.91
10,C=CC(=O)NC(C)C,4.17
11,Cc1ccc([N+](=O)[O-])c(N)c1,-4.55
12,Nc1ccccc1[N+](=O)[O-],-9.35
13,CCC(C)(C)OC,-20.8
14,O=C1OC(=O)c2cc([N+](=O)[O-])ccc21,-2.26
15,CC(=O)c1cccc([N+](=O)[O-])c1,0.298
16,c1ccc2n[nH]nc2c1,-2.18
17,COC(=O)CC#N,-15.8
18,Cc1cc(C)cc(N)c1,0.732
19,CCCCCCC=O,-2.45
20,CCNc1ccccc1,2.42

row,Compound,"activity change, negative = cytotoxicity [%]"
1,CCCC=O,-20.1
2,Cc1ccc(S(=O)(=O)NC2CCCCC2)cc1,-19.2
3,Nc1ccc([N+](=O)[O-])c(N)c1,0.888
4,COC(=O)CCC(=O)OC,-1.63
5,Nc1cccc2c(=O)[nH][nH]c(=O)c12,9.7
6,Nc1cccc(S(=O)(=O)O)c1,-6.89
7,CSc1ccc(C=O)cc1,0.565
8,CNc1ccccc1,-12.9
9,COC(=O)CS,-8.95
10,Cc1ccc(Cl)cc1N,-10.6
11,c1ccc2c(c1)ccc1ncccc12,-0.126
12,Cc1cccc(C(=O)O)c1,-7
13,CC(C)N(C)C,-3.04
14,CCOCCOCC,-1.44
15,CC(C)=CCC/C(C)=C/C=O,-7.95
16,CN(C)CCCCl,-0.582
17,C1CCC2OC2C1 (stereo not given),-14.9
18,O=[N+]([O-])c1cccc(Cl)c1,-8.23
19,CC(CCl)OC(C)CCl (stereo not given),2.8
20,CC(=O)c1nccs1,2.98
